# Measurements taken from the supplement of paper PMC8728848.
# The full list was thinned out, with the strongest signals kept by preference.
# Tests used:
# Assay in all cases: glycan array binding signal (z-score within array); higher = stronger binding
# Settings in all cases: glycan notation: IUPAC condensed, linker removed
# [1] = biological target: Fuc(a1-2)Gal(b1-3)GalNAc(a1-3)[Fuc(a1-2)]Gal(b1-4)GlcNAc
# Summary of the method: (§1)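 Glycan array data were curated from 3228 arrays in the Consortium for Functional Glycomics database and kept only where the protein sequence was available. Glycan names were converted to IUPAC-condensed notation, and columns mapping to the same glycan were averaged. The binding signal is a within-array Z-score, averaged across arrays of the same protein sequence at different concentrations or buffers and across linkers. Negative Z-scores can be read as non-binding.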
# [2] = biological target: Fuc(a1-2)Gal(b1-3)[Fuc(a1-4)]GlcNAc
# Summary of the method: as §1
# [3] = biological target: Fuc(a1-2)Gal(b1-4)Glc
# Summary of the method: as §1
# [4] = biological target: Fuc(a1-2)Gal(b1-4)GlcNAc(b1-2)[Fuc(a1-2)Gal(b1-4)GlcNAc(b1-4)]Man(a1-3)[Fuc(a1-2)Gal(b1-4)GlcNAc(b1-2)Man(a1-6)]Man(b1-4)GlcNAc(b1-4)GlcNAc
# Summary of the method: as §1
# [5] = biological target: Fuc(a1-2)[Gal(a1-3)]Gal
# Summary of the method: as §1
# [6] = biological target: Fuc(a1-2)[Gal(a1-3)]Gal(b1-3)GlcNAc(b1-2)Man(a1-3)[Fuc(a1-2)[Gal(a1-3)]Gal(b1-3)GlcNAc(b1-2)Man(a1-6)]Man(b1-4)GlcNAc(b1-4)GlcNAc
# Summary of the method: as §1
# [7] = biological target: Fuc(a1-2)[GalNAc(a1-3)]Gal(b1-4)[Fuc(a1-3)]GlcNAc(b1-3)GalNAc
# Summary of the method: as §1
# [8] = biological target: Fuc(a1-2)[GalNAc(a1-4)]Gal(b1-4)GlcNAc
# Summary of the method: as §1
# [9] = biological target: Fuc(a1-3)[Gal(b1-4)]GlcNAc(b1-2)Man(a1-3)[Fuc(a1-3)[Gal(b1-4)]GlcNAc(b1-2)Man(a1-6)]Man(b1-4)GlcNAc(b1-4)[Fuc(a1-6)]GlcNAc
# Summary of the method: as §1
# [10] = biological target: Fuc(a1-3)[Gal3S(b1-4)]GlcNAc6S
# Summary of the method: as §1
# [11] = biological target: Gal(a1-2)Gal
# Summary of the method: as §1
# [12] = biological target: Gal(a1-3)Gal(b1-4)Glc
# Summary of the method: as §1
# [13] = biological target: Gal(a1-3)Gal(b1-4)GlcNAc(b1-2)Man
# Summary of the method: as §1
# [14] = biological target: Gal(a1-3)Gal(b1-4)GlcNAc(b1-2)Man(a1-3)[Gal(a1-3)Gal(b1-4)GlcNAc(b1-2)Man(a1-6)]Man(b1-4)GlcNAc(b1-4)GlcNAc
# Summary of the method: as §1
# [15] = biological target: Gal(a1-3)[Gal(a1-4)]Gal(b1-4)GlcNAc
# Summary of the method: as §1
# [16] = biological target: Gal(a1-4)Gal(b1-4)GlcNAc(b1-2)Man(a1-3)[Gal(a1-4)Gal(b1-4)GlcNAc(b1-2)Man(a1-6)]Man(b1-4)GlcNAc(b1-4)GlcNAc
# Summary of the method: as §1
# [17] = biological target: Gal(b1-3)GalNAc(a1-3)[Fuc(a1-2)]Gal(b1-4)GlcNAc
# Summary of the method: as §1
# [18] = biological target: Gal(b1-3)GlcNAc(b1-3)Gal(b1-3)GlcNAc
# Summary of the method: as §1
# [19] = biological target: Gal(b1-3)GlcNAc(b1-3)Gal(b1-4)GlcNAc(b1-6)[Gal(b1-3)GlcNAc(b1-3)]Gal(b1-4)Glc
# Summary of the method: as §1
# [20] = biological target: Gal(b1-3)GlcNAc(b1-6)Gal(b1-4)GlcNAc
# Summary of the method: as §1
# [21] = biological target: Gal(b1-3)[Fuc(a1-4)]GlcNAc
# Summary of the method: as §1
# [22] = biological target: Gal(b1-4)GalNAc(a1-3)[Fuc(a1-2)]Gal(b1-4)GlcNAc
# Summary of the method: as §1
# [23] = biological target: Gal(b1-4)GlcNAc(b1-2)Man(a1-3)Man(b1-4)GlcNAc(b1-4)GlcNAc
# Summary of the method: as §1
# [24] = biological target: Gal(b1-4)GlcNAc(b1-2)Man(a1-3)[GlcNAc(b1-4)][Gal(b1-4)GlcNAc(b1-2)Man(a1-6)]Man(b1-4)GlcNAc(b1-4)GlcNAc
# Summary of the method: as §1
# [25] = biological target: Gal(b1-4)GlcNAc(b1-3)Gal(b1-4)GlcNAc(b1-3)Gal(b1-4)GlcNAc(b1-3)Gal(b1-4)GlcNAc(b1-2)Man(a1-3)[Gal(b1-4)GlcNAc(b1-3)Gal(b1-4)GlcNAc(b1-3)Gal(b1-4)GlcNAc(b1-3)Gal(b1-4)GlcNAc(b1-2)Man(a1-6)]Man(b1-4)GlcNAc(b1-4)GlcNAc
# Summary of the method: as §1
# [26] = biological target: Gal(b1-4)GlcNAc(b1-3)[Fuc(a1-3)GlcNAc(b1-6)]Gal(b1-4)Glc
# Summary of the method: as §1
# [27] = biological target: Gal3S(b1-3)GalNAc
# Summary of the method: as §1
# [28] = biological target: Gal3S(b1-4)Glc
# Summary of the method: as §1
# [29] = biological target: Gal6S(b1-3)GlcNAc
# Summary of the method: as §1
# [30] = biological target: Gal6S(b1-3)GlcNAc6S
# Summary of the method: as §1
# [31] = biological target: GalNAc(b1-3)GalNAc
# Summary of the method: as §1
# [32] = biological target: GalNAc(b1-4)GlcNAc(b1-3)GalNAc(b1-4)GlcNAc
# Summary of the method: as §1
# [33] = biological target: Glc(b1-4)Glc
# Summary of the method: as §1
# [34] = biological target: GlcA(b1-3)Gal
# Summary of the method: as §1
# [35] = biological target: GlcA3S(b1-3)Gal(b1-4)GlcNAc(b1-3)Gal(b1-4)Glc
# Summary of the method: as §1
# [36] = biological target: GlcNAc(a1-4)Gal(b1-4)GlcNAc(b1-3)Gal(b1-4)[Fuc(a1-3)]GlcNAc(b1-3)Gal(b1-4)[Fuc(a1-3)]GlcNAc
# Summary of the method: as §1
# [37] = biological target: GlcNAc(b1-2)Gal(b1-3)GalNAc
# Summary of the method: as §1
# [38] = biological target: GlcNAc(b1-2)Man(a1-3)[GlcNAc(b1-2)Man(a1-6)]Man(b1-4)GlcNAc(b1-4)GlcNAc
# Summary of the method: as §1
# [39] = biological target: GlcNAc(b1-2)[GlcNAc(b1-4)]Man(a1-3)[GlcNAc(b1-4)][GlcNAc(b1-2)Man(a1-6)]Man(b1-4)GlcNAc(b1-4)GlcNAc
# Summary of the method: as §1
# [40] = biological target: GlcNAc(b1-2)[GlcNAc(b1-6)]Man(a1-6)[GlcNAc(b1-2)Man(a1-3)]Man(b1-4)GlcNAc(b1-4)[Fuc(a1-6)]GlcNAc
# Summary of the method: as §1
# [41] = biological target: GlcNAc(b1-3)Gal(b1-4)GlcNAc(b1-3)Gal(b1-4)GlcNAc(b1-2)Man(a1-3)[GlcNAc(b1-3)Gal(b1-4)GlcNAc(b1-3)Gal(b1-4)GlcNAc(b1-2)Man(a1-6)]Man(b1-4)GlcNAc(b1-4)[Fuc(a1-6)]GlcNAc
# Summary of the method: as §1
# [42] = biological target: GlcNAc(b1-3)Gal(b1-4)GlcNAc(b1-3)Gal(b1-4)GlcNAc(b1-3)Gal(b1-4)GlcNAc(b1-3)Gal(b1-4)GlcNAc(b1-2)[GlcNAc(b1-3)Gal(b1-4)GlcNAc(b1-3)Gal(b1-4)GlcNAc(b1-3)Gal(b1-4)GlcNAc(b1-3)Gal(b1-4)GlcNAc(b1-6)]Man(a1-6)[GlcNAc(b1-3)Gal(b1-4)GlcNAc(b1-3)Gal(b1-4)GlcNAc(b1-3)Gal(b1-4)GlcNAc(b1-3)Gal(b1-4)GlcNAc(b1-2)Man(a1-3)]Man(b1-4)GlcNAc(b1-4)[Fuc(a1-6)]GlcNAc
# Summary of the method: as §1
# [43] = biological target: GlcNAc(b1-3)[GlcNAc(b1-4)][GlcNAc(b1-6)]GlcNAc
# Summary of the method: as §1
# [44] = biological target: GlcNAc(b1-4)GlcNAc(b1-4)GlcNAc(b1-4)GlcNAc(b1-4)GlcNAc
# Summary of the method: as §1
# [45] = biological target: Man(a1-3)[Man(a1-6)]Man
# Summary of the method: as §1
# [46] = biological target: Man(a1-3)[Man(a1-6)]Man(a1-6)[Man(a1-2)Man(a1-3)]Man(b1-4)GlcNAc(b1-4)GlcNAc
# Summary of the method: as §1
# [47] = biological target: Neu5Ac(a2-3)Gal(b1-3)[Fuc(a1-4)]GlcNAc
# Summary of the method: as §1
# [48] = biological target: Neu5Ac(a2-3)Gal(b1-3)]Neu5Ac(a2-3)Gal(b1-4)]GlcNAc
# Summary of the method: as §1
# [49] = biological target: Neu5Ac(a2-3)Gal(b1-4)GlcNAc(b1-2)Man(a1-3)[GlcNAc(b1-4)][Neu5Ac(a2-3)Gal(b1-4)GlcNAc(b1-2)Man(a1-6)]Man(b1-4)GlcNAc(b1-4)GlcNAc
# Summary of the method: as §1
# [50] = biological target: Neu5Ac(a2-3)Gal(b1-4)GlcNAc(b1-2)Man(a1-3)[Neu5Ac(a2-3)Gal(b1-4)GlcNAc(b1-2)Man(a1-6)]Man(b1-4)GlcNAc(b1-4)[Fuc(a1-6)]GlcNAc
# Summary of the method: as §1
# [51] = biological target: Neu5Ac(a2-3)Gal(b1-4)GlcNAc(b1-3)Gal(b1-4)GlcNAc(b1-3)Gal(b1-4)GlcNAc
# Summary of the method: as §1
# [52] = biological target: Neu5Ac(a2-3)Gal(b1-4)[Fuc(a1-3)]GlcNAc(b1-3)GalNAc
# Summary of the method: as §1
# [53] = biological target: Neu5Ac(a2-8)Neu5Gc(a2-3)Gal(b1-4)GlcNAc
# Summary of the method: as §1
binder,measurement,setting,value
PX9961KLbvu-535-38-535 (Bacteroides vulgatus) (protein) DKAYTDAESYTKGLHKIYSVWALSGQDGSSSSDISGLDAGNTALLRCWWTLQEQPTDEMKNAWNDAWCTEVNYMTWTTNKVEPIEGVYQRCMYIVALVNEFLKNIPNAPESIDKESYIAQARFNRAFAYYVLMDMFALPPFITEKNYSIEPAPLSREDLFNWIEAELNEIKPNLPSPRSEYGVADQAVASALLARMYLNAEIYTGKARYTECINACNEVIKAGYQLADNYADLFKADNGENPDTKKEIIYPIIFDGDKTQSWGMAAIIIGARGAEDKDVLLAHSGVDQGWAGFRATSNLVHLFDFQNDEEPKASEIQDKRGIFYDKGRSIDITSSVSGTFETEGWSVFKFSNLNSNGQPGKNTLWVDTDFPMFRLGDIYLMYAEAVARGGEGSKASAVEYINALRKRAYGDDKHNISENWLEENNFRNLLDERGRELYWEGIRRTDLVRFDLLTSGSYTWDFKGGINTGVGVNKRYNVYPIPVTDLTVNGNLQQNEGY,glycan array binding signal (z-score),[1],-0.462
same,glycan array binding signal (z-score),[2],-0.042
same,glycan array binding signal (z-score),[3],-0.031
same,glycan array binding signal (z-score),[4],2.87
same,glycan array binding signal (z-score),[5],1.72
same,glycan array binding signal (z-score),[6],0.16
same,glycan array binding signal (z-score),[7],-0.162
same,glycan array binding signal (z-score),[8],-0.165
same,glycan array binding signal (z-score),[9],-0.392
same,glycan array binding signal (z-score),[10],-0.054
same,glycan array binding signal (z-score),[11],-0.938
same,glycan array binding signal (z-score),[12],-0.366
same,glycan array binding signal (z-score),[13],-0.783
same,glycan array binding signal (z-score),[14],-0.391
same,glycan array binding signal (z-score),[15],2.6
same,glycan array binding signal (z-score),[16],2.35
same,glycan array binding signal (z-score),[17],-0.06
same,glycan array binding signal (z-score),[18],-0.549
same,glycan array binding signal (z-score),[19],-0.446
same,glycan array binding signal (z-score),[20],-0.398
same,glycan array binding signal (z-score),[21],-0.123
same,glycan array binding signal (z-score),[22],-0.291
same,glycan array binding signal (z-score),[23],0.158
same,glycan array binding signal (z-score),[24],-0.249
same,glycan array binding signal (z-score),[25],1.57
same,glycan array binding signal (z-score),[26],-0.046
same,glycan array binding signal (z-score),[27],-0.326
same,glycan array binding signal (z-score),[28],1.38
same,glycan array binding signal (z-score),[29],0.63
same,glycan array binding signal (z-score),[30],1.44
same,glycan array binding signal (z-score),[31],-0.606
same,glycan array binding signal (z-score),[32],-0.094
same,glycan array binding signal (z-score),[33],-0.497
same,glycan array binding signal (z-score),[34],-0.742
same,glycan array binding signal (z-score),[35],-0.814
same,glycan array binding signal (z-score),[36],0.673
same,glycan array binding signal (z-score),[37],0.183
same,glycan array binding signal (z-score),[38],-0.632
same,glycan array binding signal (z-score),[39],1.4
same,glycan array binding signal (z-score),[40],0.105
same,glycan array binding signal (z-score),[41],1.82
same,glycan array binding signal (z-score),[42],1.39
same,glycan array binding signal (z-score),[43],-0.666
same,glycan array binding signal (z-score),[44],-0.429
same,glycan array binding signal (z-score),[45],-0.077
same,glycan array binding signal (z-score),[46],0.357
same,glycan array binding signal (z-score),[47],1.01
same,glycan array binding signal (z-score),[48],-0.578
same,glycan array binding signal (z-score),[49],-0.451
same,glycan array binding signal (z-score),[50],0.475
same,glycan array binding signal (z-score),[51],-0.106
same,glycan array binding signal (z-score),[52],0.19
same,glycan array binding signal (z-score),[53],19.4
